The values that follow come from PubChem BioAssay (NCATS).

The nature of test [1]: P-glycoprotein substrates identified in KB-8-5-11 adenocarcinoma cell line, qHTS therapeutic library screen (AID 1346987). Note: nearly all actives have a fitted effect of over 65% in size. Note: potency is the fitted concentration of half-maximal effect. Summed up:
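Luminescence from CellTiter-Glo, read 5 min after addition, quantified survival of KB-8-5-11 (P-gp-overexpressing) cells exposed to compounds for 72 h. AC50 was derived from concentration-response curves.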
(Quantitative high-throughput screening tests each substance at several concentrations.)

A short description of test [2]: Natriuretic polypeptide receptor (hNpr1) antagonism - Pilot counterscreen GloSensor control cell line (AID 1347045; calls by dose curve; note: series mostly up to about 38 µM). The gist of the method:
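Cells were first seeded and incubated overnight at 37C, then loaded with 2% GloSensor substrate for 2 h. Compounds were added for 30 min at room temperature, followed by a baseline read, 50 uM SNP and a final read after 20 min.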

Test [3] has as its target Atrial natriuretic peptide receptor 2 (Homo sapiens) (UniProt P20594). In words: Natriuretic polypeptide receptor (hNpr2) antagonism - Pilot subtype selectivity assay (AID 1347050; calls by dose curve). The gist of the method: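 Luminescence from a genetically encoded cGMP luciferase biosensor in hNpr2-expressing HEK293 cells is read before and 20 min after adding 1 nM hNppC. Test compounds, in interplate 1:5 titrations, are added 30-50 min ahead of the agonist.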

Test [4] concerns the target T1, Tyrosine-protein phosphatase non-receptor type substrate 1 (Homo sapiens) + Leukocyte surface antigen CD47 (Homo sapiens) (UniProt P78324+Q08722). The experiment in a line: CD47-SIRPalpha protein protein interaction - LANCE assay qHTS validation (AID 1347057; active = well fitted curve in the direction sought with a large enough effect in the signal ratio, with a control signal flat, not every such curve was filed as active; the % refers to the signal ratio; note: series mostly up to about 38 µM). Summed up:
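Inhibition of soluble CD47/SIRPalpha ectodomain association by titrated compounds, measured as 665/615 nm time-resolved FRET ratio after sequential 30 min room-temperature incubations.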
Background: Time-resolved FRET reads energy transfer from a long-lived donor to a nearby acceptor.

In test [5] the target is T1, Tyrosine-protein phosphatase non-receptor type substrate 1 (Homo sapiens) + Leukocyte surface antigen CD47 (Homo sapiens). The experiment in a line: CD47-SIRPalpha protein protein interaction - HTRF assay qHTS validation (AID 1347058; active = well fitted curve in the direction sought with a large enough effect in the signal ratio, not every such curve was filed as active; the % refers to the signal ratio; note: series mostly up to about 38 µM). The gist of the method: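 Soluble extracellular domains (6His-CD47, Avi-tag-biotinylated SIRPalpha) in PBS pH 7.4 with 0.05% IGEPAL CA-630. Compounds were preincubated 30 min at RT with CD47 and anti-His-Eu, then SIRPalpha and SAV-XL665 were added. TR-FRET 665/615 ratio.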

For test [6] the target is unchanged. In words: CD47-SIRPalpha protein protein interaction - Alpha assay qHTS validation (AID 1347059).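 Note: bead proximity luminescence from CD47 binding SIRPalpha after compound preincubation with SIRPalpha.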 Summed up: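 SIRPalpha-biotin 25 nM + cpd, 30 min RT, dark; add CD47-His 12.5 nM, 30 min; add Ni-NTA/SAV beads 10 ug/mL, 30 min; AlphaScreen. Buffer PBS pH 7.4 + 0.05% IGEPAL CA-630. Non-biotinylated SIRPalpha as control inhibitor.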
The target of test [7] is Parathyroid hormone/parathyroid hormone-related peptide receptor (Homo sapiens) (UniProt Q03431). In words: qHTS for PTHR1 Agonists: Optimization Screen against the NCGC LOPAC library (AID 1347079).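 Note: GloSensor cAMP luminescence in HEK-293 GP2 cells expressing human PTHR1 with IBMX.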 The gist of the method: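 HEK-293 GP2 cells, PTHR1 + GloSensor cAMP; 3000 cells/well, o/n. Luciferin + IBMX 0.5mM each (stock), 1 hr 37C. Cpd titration, 1 hr 37C. Lum after 15 min RT. Ctrl M-PTH(1-15) top 10uM.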

The nature of test [8]: qHTS of pediatric cancer cell lines to identify multiple opportunities for drug repurposing: Primary screen for TC32 cells (AID 1347089). Note: nearly all actives have a fitted effect of over 60% in size. Summed up:
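Luminescent CellTiter-Glo read-out of metabolically active TC32 cells after 48 h compound exposure. Primary: MIPE 11-point, 0.78 nM–46 µM; NPC 8-point, 0.59 nM–46 µM. Confirmatory: 11-point dilutions.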

The nature of test [9]: qHTS of pediatric cancer cell lines to identify multiple opportunities for drug repurposing: Primary screen for DAOY cells (AID 1347090). Note: nearly all actives have a fitted effect of over 55% in size. Note: potency is the fitted concentration of half-maximal effect. The gist of the method: (§1)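 Viability measured as metabolically active cells via CellTiter-Glo luminescence following 48 hours of compound exposure, 11-point dilutions in confirmatory testing. 500-1,000 cells/well plated 5 hours before dosing; controls were DMSO and 2.3 µM bortezomib.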

Test [10] in a line: qHTS of pediatric cancer cell lines to identify multiple opportunities for drug repurposing: Primary screen for A673 cells (AID 1347092). Note: nearly all actives have a fitted effect of over 45% in size. Note: potency is the fitted concentration of half-maximal effect. Summed up: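 A673 cells (500-1,000 cells/well in growth media) were pre-incubated 5 h at 37 degrees C, then exposed to compounds for 48 h. Viability was read as CellTiter-Glo luminescence; concentration-response curves came directly from the primary screen.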

A short description of test [11]: qHTS of pediatric cancer cell lines to identify multiple opportunities for drug repurposing: Primary screen for SK-N-MC cells (AID 1347093). Note: potency is the fitted concentration of half-maximal effect. Summed up:
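Metabolically active cells were quantified by ATP-dependent luminescence (CellTiter-Glo, 15 min at room temperature) following 48 h treatment. Cells had been plated at 500-1,000 per well and settled for 5 h beforehand.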

Test [12] in a line: qHTS of pediatric cancer cell lines to identify multiple opportunities for drug repurposing: Primary screen for BT-37 cells (AID 1347094). Note: potency is the fitted concentration of half-maximal effect. The gist of the method: (§2)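 Phenotypic viability qHTS, 48 h compound exposure, CellTiter-Glo luminescence read-out; multi-concentration dosing so that potency and efficacy derive directly from the primary screen's curves.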
Test [13] is described as follows: qHTS of pediatric cancer cell lines to identify multiple opportunities for drug repurposing: Primary screen for NB-EBc1 cells (AID 1347095). Note: potency is the fitted concentration of half-maximal effect. Summed up:
as §2

Test [14] can be described thus: qHTS of pediatric cancer cell lines to identify multiple opportunities for drug repurposing: Primary screen for U-2 OS cells (AID 1347096). Note: nearly all actives have a fitted effect of over 50% in size. Note: potency is the fitted concentration of half-maximal effect. Summed up:
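Viability after 48 h compound treatment at 37C, 500-1,000 cells/well, read as ATP luminescence with CellTiter-Glo. Primary screens used 11-point (MIPE, 0.78 nM-46 µM) or 8-point (NPC, 0.59 nM-46 µM) final concentrations; follow-up screens used 11-point dilutions.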

Test [15] can be described thus: qHTS of pediatric cancer cell lines to identify multiple opportunities for drug repurposing: Primary screen for Saos-2 cells (AID 1347097). Note: nearly all actives have a fitted effect of over 40% in size. Note: potency is the fitted concentration of half-maximal effect. Summed up:
as §2

Test [16] is described as follows: qHTS of pediatric cancer cell lines to identify multiple opportunities for drug repurposing: Primary screen for SK-N-SH cells (AID 1347098). Note: nearly all actives have a fitted effect of over 65% in size. Note: potency is the fitted concentration of half-maximal effect. Summed up:
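Cells (500-1,000/well) rested 5 h, then received compounds for 48 h; metabolically active cells were measured by CellTiter-Glo luminescence. Final concentrations spanned up to 46 µM (MIPE, 11-point) or 0.59 nM-46 µM (NPC, 8-point) in primary screens, 11-point in follow-ups.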

The nature of test [17]: qHTS of pediatric cancer cell lines to identify multiple opportunities for drug repurposing: Primary screen for NB1643 cells (AID 1347099). Note: nearly all actives have a fitted effect of over 50% in size. Note: potency is the fitted concentration of half-maximal effect. The gist of the method: as §2
Test [18] in a line: P-glycoprotein substrates identified in KB-3-1 adenocarcinoma cell line, qHTS therapeutic library screen (AID 1346986). Note: nearly all actives have a fitted effect of over 60% in size.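 Note: potency is the fitted concentration of half-maximal effect; potency is for cytotoxicity meaning loss of cell viability.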 The gist of the method: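 In 1536-well format, 500 cells/well received pinned compound titrations and were incubated 72 h, 5% CO2. Viability was read by CellTiter-Glo; cytotoxic if AC50 < 10 uM and efficacy >50%.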
Test [19] in a line: qHTS of pediatric cancer cell lines to identify multiple opportunities for drug repurposing: Primary screen for SJ-GBM2 cells (AID 1347091). Note: potency is the fitted concentration of half-maximal effect. Summed up: as §1
The nature of test [20]: NS1 protein of Zika virus - qHTS assay to identify small molecule inhibitors in human HEK 293 cells (AID 1347053). Note: series mostly up to about 46 µM; nearly all actives have a fitted effect of over 55% in size. Summed up:
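Read-out is a two-antibody TR-FRET for ZIKV NS1, normalized between uninfected cells and infected cells. Compound added 1 h before MR766 infection at MOI 0.5; human HEK 293 cells incubated 24 h, 37 C.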

Where “and” joins values, the source holds several entries; their conditions need not be identical. Equal values may be shown once. Inconclusive results are not listed. Calls of active or inactive are those of the source. Unless noted, calls come from the whole dose curve; as a rule, active = well fitted curve in the direction sought with a large enough effect; inconclusive = small, poorly fitted or top-dose-only effect, or another doubt; inactive = no such curve, though single readings can be large; an effect the other way counts as inactive or inconclusive.

Atrial natriuretic peptide receptor 2 (Homo sapiens), sequence (P20594 whole entry, looked up): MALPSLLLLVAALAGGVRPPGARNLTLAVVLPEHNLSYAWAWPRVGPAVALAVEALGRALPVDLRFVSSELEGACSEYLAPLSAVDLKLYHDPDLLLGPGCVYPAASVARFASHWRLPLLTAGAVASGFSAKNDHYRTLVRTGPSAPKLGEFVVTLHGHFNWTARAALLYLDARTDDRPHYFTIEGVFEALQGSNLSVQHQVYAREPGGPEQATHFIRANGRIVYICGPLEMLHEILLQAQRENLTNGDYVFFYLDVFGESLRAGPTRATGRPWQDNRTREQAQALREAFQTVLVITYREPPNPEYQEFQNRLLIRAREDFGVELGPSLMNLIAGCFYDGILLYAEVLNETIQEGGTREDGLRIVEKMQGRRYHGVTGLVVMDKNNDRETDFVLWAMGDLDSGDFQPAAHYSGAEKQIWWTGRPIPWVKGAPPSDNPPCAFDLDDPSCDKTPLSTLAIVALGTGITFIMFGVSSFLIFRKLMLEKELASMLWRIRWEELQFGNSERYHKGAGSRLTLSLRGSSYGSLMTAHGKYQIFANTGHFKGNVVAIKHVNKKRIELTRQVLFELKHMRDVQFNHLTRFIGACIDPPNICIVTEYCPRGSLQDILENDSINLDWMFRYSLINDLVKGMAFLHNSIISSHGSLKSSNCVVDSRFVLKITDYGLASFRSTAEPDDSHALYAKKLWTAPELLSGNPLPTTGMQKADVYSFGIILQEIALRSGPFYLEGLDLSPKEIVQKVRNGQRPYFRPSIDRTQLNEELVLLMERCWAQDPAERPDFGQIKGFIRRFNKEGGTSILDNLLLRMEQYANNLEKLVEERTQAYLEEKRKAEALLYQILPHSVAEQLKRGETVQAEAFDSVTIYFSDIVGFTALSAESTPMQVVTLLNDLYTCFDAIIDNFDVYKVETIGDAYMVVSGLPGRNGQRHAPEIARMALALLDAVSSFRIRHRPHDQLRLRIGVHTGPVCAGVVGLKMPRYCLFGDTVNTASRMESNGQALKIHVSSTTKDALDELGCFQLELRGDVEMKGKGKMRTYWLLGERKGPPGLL
Parathyroid hormone/parathyroid hormone-related peptide receptor (Homo sapiens), sequence (Q03431 whole entry, looked up): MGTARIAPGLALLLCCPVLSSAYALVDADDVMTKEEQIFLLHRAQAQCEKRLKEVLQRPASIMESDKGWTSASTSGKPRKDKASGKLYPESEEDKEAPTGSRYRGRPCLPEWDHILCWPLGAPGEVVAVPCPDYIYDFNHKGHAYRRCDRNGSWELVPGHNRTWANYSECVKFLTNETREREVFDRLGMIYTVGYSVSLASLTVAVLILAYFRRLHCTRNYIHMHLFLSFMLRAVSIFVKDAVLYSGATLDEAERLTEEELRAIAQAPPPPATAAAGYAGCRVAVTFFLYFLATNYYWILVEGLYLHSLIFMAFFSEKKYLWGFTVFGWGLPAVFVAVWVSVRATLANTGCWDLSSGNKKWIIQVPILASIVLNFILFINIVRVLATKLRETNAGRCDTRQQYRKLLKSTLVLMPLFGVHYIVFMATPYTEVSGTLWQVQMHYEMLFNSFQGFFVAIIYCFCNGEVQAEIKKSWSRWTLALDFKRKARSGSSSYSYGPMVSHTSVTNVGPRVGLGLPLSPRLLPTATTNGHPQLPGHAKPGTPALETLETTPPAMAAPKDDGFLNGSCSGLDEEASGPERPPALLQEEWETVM
T1 sequence (P78324 whole entry, looked up, the tested form may be a part): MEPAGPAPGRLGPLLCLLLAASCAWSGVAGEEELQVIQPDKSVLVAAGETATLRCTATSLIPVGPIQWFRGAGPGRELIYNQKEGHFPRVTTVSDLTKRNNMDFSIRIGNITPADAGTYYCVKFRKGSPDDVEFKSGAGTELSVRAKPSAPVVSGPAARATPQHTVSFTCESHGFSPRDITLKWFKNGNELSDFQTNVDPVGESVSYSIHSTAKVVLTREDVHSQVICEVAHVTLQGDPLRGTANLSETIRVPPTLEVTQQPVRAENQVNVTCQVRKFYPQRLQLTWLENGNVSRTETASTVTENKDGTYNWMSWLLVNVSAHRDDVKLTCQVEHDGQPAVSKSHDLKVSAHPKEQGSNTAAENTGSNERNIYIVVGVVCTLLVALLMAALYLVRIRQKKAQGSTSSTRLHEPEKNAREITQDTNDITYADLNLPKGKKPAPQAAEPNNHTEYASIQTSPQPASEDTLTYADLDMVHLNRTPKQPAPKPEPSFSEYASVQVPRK
T1 sequence (Q08722 whole entry, looked up, the tested form may be a part): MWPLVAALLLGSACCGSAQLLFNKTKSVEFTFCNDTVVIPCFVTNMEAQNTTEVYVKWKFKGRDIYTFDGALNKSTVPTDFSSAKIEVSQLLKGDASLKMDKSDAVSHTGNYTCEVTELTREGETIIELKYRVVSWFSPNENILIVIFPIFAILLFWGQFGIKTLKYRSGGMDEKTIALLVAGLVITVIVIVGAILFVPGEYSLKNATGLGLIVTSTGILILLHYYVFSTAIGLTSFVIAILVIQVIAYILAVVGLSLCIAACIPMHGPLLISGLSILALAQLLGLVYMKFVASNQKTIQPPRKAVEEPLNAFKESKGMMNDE

Take `CC(=O)N[C@@H](CS)C(=O)O`: the Potency entry in [1], in test [2], in test [8], in test [9], in [10] and in test [11] was “inactive” each time. Moreover, the Potency entry in test [12], in test [13], in [14], in [15], in [16] and in test [17] was “inactive” each time. The outcome in test [3], in test [4], in test [5], in test [6] and in test [7] was inactive.
For `Cc1ccc(Nc2cc(-c3cccc(N4C(=O)c5ccccc5C4=O)c3)ncn2)cc1NS(C)(=O)=O`, the Potency entry in test [18], in [1], in test [8], in test [19] and in [14] was “inactive” in each case. Moreover, the figures for the Potency in test [10] and in test [15] were 18.7 µM (active) and 33.2 µM (active), respectively.
For the molecule `Cc1nc(N)sc1-c1ccnc(Nc2ccc(N3CCOCC3)cc2)n1`, the Potency is 1.46 µM (active) in test [18]; 5.26 µM (active) and 1.16 µM (active) in test [1]; 18.7 µM (active) in test [9]; 2.35 µM (active) in test [19]; 9.35 µM (active) in test [10]; 1.05 µM (active) in [11]. For the same molecule, the Potency in [12] is 24.3 µM (active); in test [13], 23.5 µM (active); in test [14], 18.7 µM (active); in test [15] it was 11.8 µM (active); in [16] it was 6.81 µM (active); in [17], 9.35 µM (active).
As for `O=C1NC(=O)C(c2ccccc2)(c2ccccc2)N1`, the Potency result in test [1], in [2], in [20], in test [8], in [9] and in test [19] was “inactive” each time. For the same molecule, the Potency entry in test [10], in [11], in test [12], in test [13], in test [15] and in test [16] was “inactive” throughout. Further, the Potency entry in test [17] was “inactive”. Moreover, the molecule was called inactive in test [3], in test [4], in [5], in test [6] and in test [7].
Regarding `CC1=C(/C=C/C(C)=C/C=C/C(C)=C/C(=O)Nc2ccc(O)cc2)C(C)(C)CCC1`, the Potency is 23.1 µM (active) in test [1]; 6.68 µM (active) in test [10]; 6.68 µM (active) in test [11]; 15.5 µM (active) in test [12]; 26.6 µM (active) in test [14]; 23.7 µM (active) in [15]. Also, the Potency result in test [2] is “inactive”. In addition, the result in test [3], in test [4], in test [5] and in [7] was inactive.
Take `Cc1cccc(C)c1OCC(C)N` (stereo not drawn): the Potency result in [1], in [20], in test [8], in test [19], in test [10] and in [11] was “inactive” throughout. Besides, the Potency result in test [12], in [13], in [14], in [16] and in test [17] was “inactive” each time. In addition, the call in [3] and in test [7] was inactive.
Turning to `CCC(=O)NC[C@H](Cc1ccc(OCCc2nc(-c3ccccc3)oc2C)cc1)NC(C)=CC(=O)c1ccc(C(F)(F)F)cc1`, the Potency entry in test [18], in test [1] and in test [8] was “inactive” in each case. Further, the Potency in test [10] was 1.87 µM (active); in test [11], 2.35 µM (active); in test [12], 3.06 µM (active); in test [13] it was 0.743 µM (active); in [15], 16.6 µM (active); in test [17], 13.2 µM (active).
For the molecule `O=c1cc(N2CCOCC2)oc2c(-c3cccc4c3sc3ccccc34)cccc12`, the Potency entry in test [18], in [1], in test [8] and in [16] was “inactive” each time. For the same molecule, the Potency was 5.9 µM (active) in test [19]; 14.8 µM (active) in test [10]; 5.26 µM (active) in test [11]; 21.7 µM (active) in [12]; 8.33 µM (active) in test [13]; 18.7 µM (active) in [15]. For the same molecule, the Potency in test [17] was 5.26 µM (active).
